What was measured:
Details in all cases: concentration: 1 μM, replicates: in singlicate; n = 1
[1] = test system: CSNK1G1
[2] = test system: CSNK1G2
[3] = test system: CSNK1G3
[4] = test system: CSNK2A1
[5] = test system: CSNK2A2
[6] = test system: T1, CTK
T1 construct: gene MATK

[7] = test system: DAPK1
[8] = test system: DAPK2
[9] = test system: DAPK3
[10] = test system: T2, DCAMKL1
T2 construct: gene DCLK1
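Also: KINOMEscan kinase panel screen.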

Compound	%Inh [1] [%]	%Inh [2] [%]	%Inh [3] [%]	%Inh [4] [%]	%Inh [5] [%]	%Inh [6] [%]	%Inh [7] [%]	%Inh [8] [%]	%Inh [9] [%]	%Inh [10] [%]
NCCCC(NC(=O)c1cc(Br)c(-c2ccnc3[nH]ccc23)s1)c1ccccc1.O=C(O)C(F)(F)F.O=C(O)C(F)(F)F (stereo not shown) [GSK1287544]	57	97.2	94.8	27	20	0	0	0	0	8
O=C(Nc1n[nH]c2nc(-c3ccc(O)cc3)ccc12)C1CC1 [SB-710363]	0	0	9	64	87	30	76	0	32	0
COC(=O)Nc1nc2cc(Oc3ccc(NC(=O)Nc4cc(C(F)(F)F)ccc4F)cn3)ccc2[nH]1.Cl.Cl [GW681170]	10	6	18	0	72	0	51	0	9	11
O=C(NC1CCN(c2ccnc(Nc3ccc(F)cc3)n2)C1)c1cc2ccccc2s1 (stereo not shown) [GSK1379716]	20	0	24	0	12	0	19	15	5	18
CNC(=O)c1ccccc1Nc1nc(Nc2ccc(N3CCOCC3)cc2)ncc1Cl.Cl [GSK1576028]	66	85	56	99.8	99.9	34	95	69	89	52
Cc1ccc(C(=O)N2CC[C@@H](O)C2)cc1-n1c(C)cc(OCc2ccc(F)cc2F)c(Br)c1=O	0	0	0	0	0	0	3	0	7	40
COc1cc(Nc2nccc(N3CCC(NC(=O)Nc4cccc(C(C)=O)c4)C3)n2)cc(OC)c1OC (stereo not shown) [GSK1379753]	12	0	21	13	16	0	5	0	13	20
COc1cc(Nc2ncc3c(C)nc(-c4cc5ccccc5[nH]4)n3n2)cc(OC)c1OC [GW869516]	21	0	29	96.4	99.7	0	0	0	11	17
Cn1cc(-c2ccc3c(c2)CCN3C(=O)Cc2cccc(F)c2)c2c(N)ncnc21 [GSK2603358]	28	0	38	0	0	0	0	0	12	14
COc1ccc(CNC(=O)NC2CCN(c3ccnc(Nc4ccc(F)cc4)n3)CC2)cc1 [GSK1379788]	0	0	19	0	0	0	0	0	0	0
O=C(Nc1cccc(-c2nn3ncccc3c2-c2ccnc(Nc3ccccc3)n2)c1)c1c(F)cccc1F [GSK198271]	19	0	26	8	11	27	11	0	1	18
CN(c1ccc(NC(=O)Nc2cc(C(F)(F)F)ccc2F)cc1)c1ccnc(Nc2ccc(S(N)(=O)=O)cc2)n1 [GW809893]	5	0	18	13	0	23	0	0	0	3
Cc1ccc(F)c(C(=O)Nc2cccc(-c3nn4ccccc4c3-c3ccnc(Nc4cccc(F)c4)n3)c2)c1F [GSK361061]	10	12	27	20	10	27	0	10	14	0
O=C(Nc1cccc(-c2nn3ccccc3c2-c2ccnc(Nc3cccc(C(F)(F)F)c3)n2)c1)c1c(F)cccc1F [GSK292658]	0	0	8	7	2	14	0	0	0	49
O=C(O)C(F)(F)F.O=C(O)C(F)(F)F.O=c1[nH]ccc2nc(N[C@@H]3CCCNC3)nc(Nc3ccc(S(=O)(=O)N4CCOCC4)cc3)c12 [GSK2177277]	96.3	98.8	99.2	98.7	98.9	69	98.2	98.1	99.3	98.1
Cl.Cl.NCC(C(=O)Nc1cc(Br)c(-c2ccnc3[nH]ccc23)s1)c1ccccc1 (stereo not shown) [GSK1269851]	0	4	35	79	73	7	0	0	15	9
Nc1ncnc2c1nc(-c1ccccc1)n2-c1ccccc1 [SKF-97293]	4	14	7	0	13	42	0	0	17	0
CC(=O)Nc1nc2cnc(Nc3cc(NC(=O)c4cccc(C5(C#N)CC5)c4Cl)ccc3C)nc2s1	0	0	0	0	0	52	0	0	0	23
O=C(Nc1cccc(-c2nn3ccccc3c2-c2ccnc(Nc3cccc(F)c3)n2)c1)c1c(F)ccc(F)c1Cl [GSK357952]	0	0	25	41	12	15	0	0	0	3
Cl.c1ccc(-c2ccc3c(Nc4ccc5[nH]ncc5c4)ccnc3c2)nc1 [GW440137]	0	17	30	0	8	0	15	0	23	12
CCS(=O)(=O)c1ccc(OC)c(Nc2nccc(-c3c(-c4cccc(NC(=O)c5c(F)cccc5F)c4)nn4ncccc34)n2)c1 [GSK326180]	15	4	15	0	0	0	9	0	9	3
Cl.Cl.NCC(NC(=O)c1cc(-c2ccccc2)c(-c2ccnc3[nH]ccc23)s1)c1ccccc1 (stereo not shown) [GSK1321561]	14	89	81	5	38	0	0	3	12	0
Cc1cccc(Nc2nc(N[C@H]3CCNC3)ncc2C(N)=O)c1.Cl [GSK2197149]	14	11	15	52	0	13	69	51	22	16
CCn1c(-c2nonc2N)nc2c(C#CC(C)(C)O)ncc(OCCCCN)c21.O=C(O)C(F)(F)F.O=C(O)C(F)(F)F [GSK507274]	40	0	15	0	0	2	28	10	82	40
COc1cccc(C2=C(Nc3ccc(Cl)c(C(=O)O)c3)C(=O)NC2=O)c1 [SB-390769]	11	0	0	0	7	95.9	0	0	99.9	100
Cc1occc1-c1ncc(OC[C@@H](N)Cc2c[nH]c3ccccc23)cc1-c1ccc2[nH]nc(C)c2c1.O=C(O)C(F)(F)F [GSK682037]	76	95.5	93.7	0	8	0	0	0	2	10
Cc1ccc(C(=O)Nc2ccc(Nc3ccnc4cc(-c5nccs5)ccc34)cc2O)cc1.Cl [GW494702]	0	0	4	0	100	8	0	0	10	0
COc1cccc(NC(=O)NC2CCN(c3ccnc(Nc4cc(OC)c(OC)c(OC)c4)n3)C2)c1 (stereo not shown) [GSK1379763]	0	0	14	12	7	0	5	0	17	0

— paper PMC5540273 (PLoS ONE, 2017)
